Source: the supplement of paper PMC8728848
Shown is part of a subset that was picked to be rich in the strongest signals.

Tests used:
Assay in all cases: glycan array binding signal (z-score within array); higher = stronger binding
Conditions in all cases: glycan notation: IUPAC condensed, linker removed; mutation: Y228A
[1] = biological target: Fuc(a1-2)Gal(b1-3)GlcNAc(b1-3)[Gal(b1-4)GlcNAc(b1-6)]Gal(b1-4)Glc
Summary of the method: (§1)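 Glycan array data came from 3228 arrays in the Consortium for Functional Glycomics database, and only arrays with an available protein sequence were kept. Glycan names were put into IUPAC-condensed notation, and columns mapping to the same glycan were averaged. The binding signal is a within-array Z-score, averaged across arrays of one protein sequence run at different concentrations or buffers and across linkers. A negative Z-score can be read as non-binding.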

[2] = biological target: Fuc(a1-2)Gal(b1-3)[Fuc(a1-4)]GlcNAc(b1-2)Man(a1-3)[Fuc(a1-2)Gal(b1-3)[Fuc(a1-4)]GlcNAc(b1-2)Man(a1-6)]Man(b1-4)GlcNAc(b1-4)[Fuc(a1-6)]GlcNAc(b1-4)[Fuc(a1-6)]GlcNAc
Summary of the method: as §1

[3] = biological target: Fuc(a1-2)Gal(b1-4)GlcNAc(b1-2)Man(a1-3)[Fuc(a1-2)Gal(b1-4)GlcNAc(b1-2)Man(a1-6)]Man(b1-4)GlcNAc(b1-4)GlcNAc
Summary of the method: as §1

[4] = biological target: Fuc(a1-2)Gal(b1-4)GlcNAc6S
Summary of the method: as §1

[5] = biological target: Fuc(a1-2)Gal(b1-4)[Fuc(a1-3)]GlcNAc(b1-3)GalNAc
Summary of the method: as §1

[6] = biological target: Fuc(a1-2)Gal6S(b1-4)Glc6S
Summary of the method: as §1

[7] = biological target: Fuc(a1-2)[Gal(a1-3)]Gal(b1-4)[Fuc(a1-3)]Glc
Summary of the method: as §1

[8] = biological target: Fuc(a1-2)[GalNAc(a1-3)]Gal(b1-3)GalNAc(a1-3)[Fuc(a1-2)]Gal(b1-4)GlcNAc
Summary of the method: as §1

[9] = biological target: Fuc(a1-2)[GalNAc(a1-3)]Gal(b1-3)GlcNAc(b1-3)GalNAc
Summary of the method: as §1

[10] = biological target: Fuc(a1-2)[GalNAc(a1-3)]Gal(b1-4)GlcNAc(b1-3)[Fuc(a1-2)[GalNAc(a1-3)]Gal(b1-4)GlcNAc(b1-6)]GalNAc
Summary of the method: as §1

[11] = biological target: Fuc(a1-3)[Gal(b1-4)]GlcNAc(b1-6)GalNAc
Summary of the method: as §1

[12] = biological target: Fuc(a1-3)[Gal(b1-4)]GlcNAc(b1-6)[Gal(b1-3)GlcNAc(b1-3)]Gal(b1-4)Glc
Summary of the method: as §1

[13] = biological target: Gal(a1-2)Gal
Summary of the method: as §1

[14] = biological target: Gal(a1-3)Gal(b1-4)GlcNAc(b1-2)Man(a1-3)[Gal(a1-3)Gal(b1-4)GlcNAc(b1-2)Man(a1-6)]Man(b1-4)GlcNAc(b1-4)GlcNAc
Summary of the method: as §1

[15] = biological target: Gal(a1-3)GalNAc
Summary of the method: as §1

[16] = biological target: Gal(a1-4)Gal(b1-4)GlcNAc(b1-2)Man(a1-3)[Gal(a1-4)Gal(b1-4)GlcNAc(b1-2)Man(a1-6)]Man(b1-4)GlcNAc(b1-4)GlcNAc
Summary of the method: as §1

[17] = biological target: Gal(b1-3)Gal
Summary of the method: as §1

[18] = biological target: Gal(b1-3)Gal(b1-4)GlcNAc
Summary of the method: as §1

[19] = biological target: Gal(b1-3)GalNAc(a1-3)[Fuc(a1-2)]Gal(b1-4)Glc
Summary of the method: as §1

[20] = biological target: Gal(b1-3)GlcNAc(a1-3)Gal(b1-4)GlcNAc
Summary of the method: as §1

[21] = biological target: Gal(b1-3)GlcNAc(b1-2)Man
Summary of the method: as §1

[22] = biological target: Gal(b1-3)GlcNAc(b1-2)Man(a1-3)[Gal(b1-3)GlcNAc(b1-2)Man(a1-6)]Man(b1-4)GlcNAc(b1-4)[Fuc(a1-6)]GlcNAc
Summary of the method: as §1

[23] = biological target: Gal(b1-3)GlcNAc(b1-2)Man(a1-3)[GlcNAc(b1-4)][Gal(b1-3)GlcNAc(b1-2)Man(a1-6)]Man(b1-4)GlcNAc(b1-4)GlcNAc
Summary of the method: as §1

[24] = biological target: Gal(b1-3)GlcNAc(b1-3)Gal(b1-4)GlcNAc(b1-6)[Gal(b1-3)GlcNAc(b1-3)]Gal(b1-4)Glc
Summary of the method: as §1

[25] = biological target: Gal(b1-3)GlcNAc(b1-6)Gal(b1-4)GlcNAc
Summary of the method: as §1

[26] = biological target: Gal(b1-3)GlcNAc(b1-6)GalNAc
Summary of the method: as §1

[27] = biological target: Gal(b1-3)GlcNAc6S
Summary of the method: as §1

B1: Epa1-NP-mutant-Y228A (Candida glabrata), Q6VBJ0 (protein)
chain: MILNPALFLNKCVCIYTTLILLLLTNGGYATSSNDISLASKDPTTFPLGCSPDITTPKKGLSMELYSYDFRKKGSYPCWDAAYLDPNYPRTGYKSHRLLAKVDGVTGNINFYYHATKGCTPQLGHLPASYNYPKPLTMTNFTMLLYGYFRPKVTGFHTFTISADDLLFVNFGAGNAFDCCRRDSSADHFGNYQAYAIWGSKTAKDELTVHLDAGVYYPIRLFYNNREADGALSFTFKTESNENTVSDFSEYFFSLDDTEEGCPGLISYDSSCASVKTSKIIGIDYHTETPNENLVPITKTIYHLGIPCTGTTTTPLCGSGFYDPLANKCVTINTSSTSSVTKTTSHTTSKEVSFHSSISSQKTLIPKSIPSPYGPIKSQSIPTEMETSSEISSSEYAFSDVISTPSHSPYTKKHSSLNSSSYTSTVIHSLTSYSISQGIFSTSLSEQNITSKSSTDKFSTATSMSNNITQSSIIISQFSTNNENYTTTSMHTSSDKISTETLNNSISTTTSILFSNSSTILKNNTTIISSDKDTHYHPVNPTIVCSTNKTEIICASITQPSISNSNNHWSSSVLKFNSTTVRSTLPSSAGSNETSINVPFSSSTESNTSTSSTSTSNSKMVRSTLPSSAGSNETSISVPFSSSTESNTSTSSTSTSNSKMVRSTLPSSAGSNETSINVPFSSSTESNTSTSSTSTSNSKTVRSTPFSSAGIIMTSLSQRNNKSASSYASSNSKCYNTADSCRKVHSTPSYLLTSSYTSEGVDYDCSLVSTKLKINDTNCVNNKHTTKSCLKTSVTTTIPTLEIKTARKSSSNTIGLHSYPTSSPNKSISSAPIIGYISSFKTIKTASPSYQTSDLTTITTITSLNNPGSTAVENTHESNDKSRKTSSNDISSKHSVIKETKDAVESSNKSHQTNTLKCSSIIIASSSHNSYESLGGTTLTLTLSKVYSPQNNDTLPFLEISEVNPSRTVLPESSKMMQYLTSTEERNKTARNTIATNIVSISTFHFEGEGNAIRMGYTQLLLMLIGIIVMNIGT
glycan array binding signal (z-score) [1]: -0.261 | glycan array binding signal (z-score) [2]: -0.098 | glycan array binding signal (z-score) [3]: -0.023 | glycan array binding signal (z-score) [4]: -0.027 | glycan array binding signal (z-score) [5]: -0.103 | glycan array binding signal (z-score) [6]: -0.325 | glycan array binding signal (z-score) [7]: -0.203 | glycan array binding signal (z-score) [8]: -0.281 | glycan array binding signal (z-score) [9]: 0.018 | glycan array binding signal (z-score) [10]: -0.156 | glycan array binding signal (z-score) [11]: -0.289 | glycan array binding signal (z-score) [12]: -0.025 | glycan array binding signal (z-score) [13]: -0.233 | glycan array binding signal (z-score) [14]: -0.232 | glycan array binding signal (z-score) [15]: -0.151 | glycan array binding signal (z-score) [16]: 0.054 | glycan array binding signal (z-score) [17]: 11.6 | glycan array binding signal (z-score) [18]: 10.2 | glycan array binding signal (z-score) [19]: 0.088 | glycan array binding signal (z-score) [20]: -0.17 | glycan array binding signal (z-score) [21]: 3.19 | glycan array binding signal (z-score) [22]: 2.29 | glycan array binding signal (z-score) [23]: 2.24 | glycan array binding signal (z-score) [24]: 2.26 | glycan array binding signal (z-score) [25]: 2.32 | glycan array binding signal (z-score) [26]: -0.142 | glycan array binding signal (z-score) [27]: 7.1
